Results taken from the supplement of paper PMC10037445.
Over roughly 2,900 compounds, “IRF Lucia reporter activity, fold change vs agonist alone” has its median near 0.9; the highest 2% begin near 2.8. This excerpt belongs to a sample that is enriched for the highest values.

What was measured:
[1] = system: RAW-Dual; experiment: IRF Lucia reporter activity, fold change vs agonist alone; higher = enhanced IRF activity; details: agonist: MPLA (TLR4) […]
Procedure, shortened: (§1)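 Reporter activity is given as fold change relative to agonist-alone wells. To measure it, 50 nL of library stock was pin-tooled onto RAW-Dual macrophages (50,000 cells/well, DMEM, 384-well plates), a PRR agonist followed 1 h later, and cells stayed at 37 °C, 5% CO2. Twenty hours on, supernatant was assayed for IRF (QuantiLuc luminescence) and NF-κB (QuantiBlue, 620 nm absorbance), and wells under 70% of agonist-control IncuCyte confluency in both mask sets were marked cytotoxic.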

[2] = system: RAW-Dual; experiment: IRF Lucia reporter activity, fold change vs agonist alone; cytotoxicity flag (confluency mask): not cytotoxic; higher = enhanced IRF activity
Procedure, shortened: as §1

[3] = system: RAW-Dual; experiment: IRF Lucia reporter activity, fold change vs agonist alone; cytotoxicity flag (confluency mask): cytotoxic (confluency <70% of control); higher = enhanced IRF activity
Procedure, shortened: as §1

[4] = library stock concentration (final ~1000-fold dilution): 10 mM, cytotoxicity flag (confluency mask): not cytotoxic
[5] = agonist: 3'3'-cGAMP (STING) 10 ug/mL
[6] = library stock concentration (final ~1000-fold dilution): 10 mM, cytotoxicity flag (confluency mask): cytotoxic (confluency <70% of control)

O=C(CCc1ccc(O)cc1)c1c(O)cccc1OC1OC(CO)C(O)C(O)C1O (centres undefined)
IRF Lucia reporter activity [1, 4]: 1.01

O=C(CCc1ccc(O)cc1)c1c(O)cccc1OC1OC(CO)C(O)C(O)C1O (centres undefined) (library stock concentration (final ~1000-fold dilution): 10 mM)
IRF Lucia reporter activity [2, 5]: 0.943 | IRF Lucia reporter activity ([2]; agonist: LPS (TLR4) 0.1 ug/mL): 0.918

CC(c1ccc2nccn2c1)n1nnc2ncc(-c3cnn(C)c3)nc21 (centres undefined) (library stock concentration (final ~1000-fold dilution): 10 mM)
IRF Lucia reporter activity [2, 5]: 0.953 | IRF Lucia reporter activity ([2]; agonist: LPS (TLR4) 0.1 ug/mL): 1.15

CN(C)CCSSCCNC(=O)C1CCN(C(=O)CSc2ccc(Cl)cc2)CC1.O=C(O)C(F)(F)F (library stock concentration (final ~1000-fold dilution): 10 mM)
IRF Lucia reporter activity [2, 5]: 0.396 | IRF Lucia reporter activity ([2]; agonist: LPS (TLR4) 0.1 ug/mL): 0.778

CN(C)CCSSCCNC(=O)C1CCN(C(=O)CSc2ccc(Cl)cc2)CC1.O=C(O)C(F)(F)F
IRF Lucia reporter activity [1, 4]: 0.751

O=C1OC(COc2ccccc2[N+](=O)[O-])CC1Cc1ccccc1 (centres undefined) (library stock concentration (final ~1000-fold dilution): 10 mM)
IRF Lucia reporter activity [2, 5]: 1.23 | IRF Lucia reporter activity ([2]; agonist: LPS (TLR4) 0.1 ug/mL): 1.23

O=c1cccccc1O (library stock concentration (final ~1000-fold dilution): 10 mM)
IRF Lucia reporter activity [2, 5]: 0.664 | IRF Lucia reporter activity ([2]; agonist: LPS (TLR4) 0.1 ug/mL): 0.952

O=c1cccccc1O
IRF Lucia reporter activity [1, 4]: 1.24

NC(=O)c1cc(F)cc2c1C(=O)N(C1CCN(C3CCC(F)(F)CC3)CC1)C2 (library stock concentration (final ~1000-fold dilution): 10 mM)
IRF Lucia reporter activity [2, 5]: 0.94 | IRF Lucia reporter activity ([2]; agonist: LPS (TLR4) 0.1 ug/mL): 0.923

O=C(Nc1nc2cccc(-c3ccc(CN4CCS(=O)(=O)CC4)cc3)n2n1)C1CC1 (library stock concentration (final ~1000-fold dilution): 10 mM)
IRF Lucia reporter activity [2, 5]: 1.1 | IRF Lucia reporter activity ([2]; agonist: LPS (TLR4) 0.1 ug/mL): 3.4

CC1(C)CN(C(=O)c2ccc(-c3cccc4nc(NC(=O)C5CC5)nn34)cc2)C1
IRF Lucia reporter activity [1, 4]: 0.713

CC1(C)CN(C(=O)c2ccc(-c3cccc4nc(NC(=O)C5CC5)nn34)cc2)C1 (library stock concentration (final ~1000-fold dilution): 10 mM)
IRF Lucia reporter activity [2, 5]: 0.308 | IRF Lucia reporter activity ([2]; agonist: LPS (TLR4) 0.1 ug/mL): 0.577

CNCCC=C1c2ccccc2CCc2ccccc21.Cl
IRF Lucia reporter activity [1, 6]: 1.38

CNCCC=C1c2ccccc2CCc2ccccc21.Cl (library stock concentration (final ~1000-fold dilution): 10 mM)
IRF Lucia reporter activity [3, 5]: 0.464 | IRF Lucia reporter activity ([3]; agonist: LPS (TLR4) 0.1 ug/mL): 1.52

CN(C)c1ccc(O)c2c1CC1CC3C(N(C)C)C(O)=C(C(N)=O)C(=O)C3(O)C(O)=C1C2=O.Cl (centres undefined)
IRF Lucia reporter activity ([1]; library stock concentration (final ~1000-fold dilution): 2 mM water, cytotoxicity flag (confluency mask): not cytotoxic): 1.28

CN(C)c1ccc(O)c2c1CC1CC3C(N(C)C)C(O)=C(C(N)=O)C(=O)C3(O)C(O)=C1C2=O.Cl (centres undefined) (library stock concentration (final ~1000-fold dilution): 2 mM water)
IRF Lucia reporter activity [2, 5]: 1.09 | IRF Lucia reporter activity ([2]; agonist: LPS (TLR4) 0.1 ug/mL): 0.851

Cc1sc2c(c1C)C(c1ccc(Cl)cc1)=N[C@@H](CC(=O)NCCCCCCCCNC(=O)COc1cccc3c1C(=O)N(C1CCC(=O)NC1=O)C3=O)c1nnc(C)n1-2 (some centres undefined) (library stock concentration (final ~1000-fold dilution): 10 mM)
IRF Lucia reporter activity [3, 5]: 0.189 | IRF Lucia reporter activity ([3]; agonist: LPS (TLR4) 0.1 ug/mL): 0.244

CC(C)(O)c1ccccc1CCC(SCC1(CC(=O)O)CC1)c1cccc(/C=C/c2ccc3ccc(Cl)cc3n2)c1 (centres undefined)
IRF Lucia reporter activity [1, 6]: 0.73

CC(C)(O)c1ccccc1CCC(SCC1(CC(=O)O)CC1)c1cccc(/C=C/c2ccc3ccc(Cl)cc3n2)c1 (centres undefined) (library stock concentration (final ~1000-fold dilution): 10 mM)
IRF Lucia reporter activity [3, 5]: 0.492 | IRF Lucia reporter activity ([3]; agonist: LPS (TLR4) 0.1 ug/mL): 1.52

CCOC(=O)CCNc1cc(N2CCc3ccccc3CC2)nc(-c2ccccn2)n1.Cl (library stock concentration (final ~1000-fold dilution): 10 mM)
IRF Lucia reporter activity [2, 5]: 1.03 | IRF Lucia reporter activity ([2]; agonist: LPS (TLR4) 0.1 ug/mL): 1.04

Cc1cccc(/C=N/Nc2cc(N3CCOCC3)nc(OCCc3ccccn3)n2)c1
IRF Lucia reporter activity [1, 4]: 3.08

Cc1cccc(/C=N/Nc2cc(N3CCOCC3)nc(OCCc3ccccn3)n2)c1 (library stock concentration (final ~1000-fold dilution): 10 mM)
IRF Lucia reporter activity [2, 5]: 0.326 | IRF Lucia reporter activity ([2]; agonist: LPS (TLR4) 0.1 ug/mL): 2.84

CCOC(=O)CCNc1cc(N2CCc3ccccc3CC2)nc(-c2ccccn2)n1.Cl
IRF Lucia reporter activity [1, 4]: 1

CCC(NC(=O)C(C)NC)C(=O)N1CC(O)CC1Cc1c(-c2[nH]c3cc(F)ccc3c2CC2CC(O)CN2C(=O)C(CC)NC(=O)C(C)NC)[nH]c2cc(F)ccc12 (centres undefined)
IRF Lucia reporter activity [1, 4]: 0.519

CCC(NC(=O)C(C)NC)C(=O)N1CC(O)CC1Cc1c(-c2[nH]c3cc(F)ccc3c2CC2CC(O)CN2C(=O)C(CC)NC(=O)C(C)NC)[nH]c2cc(F)ccc12 (centres undefined) (library stock concentration (final ~1000-fold dilution): 10 mM)
IRF Lucia reporter activity [2, 5]: 0.626 | IRF Lucia reporter activity ([2]; agonist: LPS (TLR4) 0.1 ug/mL): 0.632

Cc1ccc(CN(CC(O)COc2cccc3[nH]ccc23)C(C)(C)C)cc1 (centres undefined) (library stock concentration (final ~1000-fold dilution): 10 mM)
IRF Lucia reporter activity [3, 5]: 0.837 | IRF Lucia reporter activity ([3]; agonist: LPS (TLR4) 0.1 ug/mL): 1.9

Cc1cc(C(C)Nc2ccccc2C(=O)O)c2nc(N3CCOCC3)cc(=O)n2c1 (centres undefined) (library stock concentration (final ~1000-fold dilution): 10 mM)
IRF Lucia reporter activity [2, 5]: 1 | IRF Lucia reporter activity ([2]; agonist: LPS (TLR4) 0.1 ug/mL): 1.04
